Data: PubChem BioAssay (NCI)
Compounds without any hit were thinned out: in the full panel of roughly 83,000, 20% have a hit.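 Negative percent growth values reflect cell death: -40 means 40% of the cells present at the start died, and -100 means all died.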 Values without a mark were called inactive. Activity calls are given as the source filed them. The calls were made as follows: active = growth percent below 10; inactive = the rest.

What was measured:
Test in all cases: NCI-60 one-dose screen, 48 h (100 = growth as untreated, 0 = no growth, -100 = all killed)
Conditions in all cases: 10 µM
NCI-H23 lung = tested on: NCI-H23 lung
NCI-H226 lung = tested on: NCI-H226 lung
NCI-H322M lung = tested on: NCI-H322M lung
HOP-62 NSCLC = tested on: HOP-62 NSCLC
NCI-H460 lung = tested on: NCI-H460 lung
HOP-92 NSCLC = tested on: HOP-92 NSCLC
786-0 renal = tested on: 786-0 renal
COLO 205 colon = tested on: COLO 205 colon
A549/ATCC NSCLC = tested on: A549/ATCC NSCLC
NCI-H522 lung = tested on: NCI-H522 lung

SMILES | growth (NCI-H23 lung) | growth (NCI-H226 lung) | growth (NCI-H322M lung) | growth (HOP-62 NSCLC) | growth (NCI-H460 lung) | growth (HOP-92 NSCLC) | growth (786-0 renal) | growth (COLO 205 colon) | growth (A549/ATCC NSCLC) | growth (NCI-H522 lung)
O=C(NCCNC(=O)c1ccc(Cl)cc1Cl)c1ccc(Cl)cc1Cl | 114% | 101% | 113% | 87.6% | 105% | 71.8% | 107% | 129% | – | –
CCCCOC(OCCCC)c1ccccc1 | 95% | 107% | 104% | 117% | 109% | 101% | 105% | 112% | 91.4% | –
OCC1OC(OC2C(O)C(CO)OC2(CO)OC2OC(CO)C(O)C(O)C2O)C(O)C(O)C1O (stereo unspecified) | 103% | 115% | 120% | 98.6% | 111% | 90.3% | – | 117% | 98% | –
COC(=O)CCCCC1=CCC2C(=O)C=C(O)C2C1 (stereo unspecified) | 100% | 102% | 92.4% | 91.8% | 105% | 85.2% | 99.9% | 111% | 98.7% | –
CCc1nn(Cc2ccccc2)c2nc(C)c(CCc3ccccc3)c(Cl)c12 | 101% | 90.7% | 79.5% | 104% | 90.8% | 9.07% (active) | 85% | 110% | – | –
CCOC(=O)c1[nH]c(C)c(C(=O)O)c1C | 109% | 101% | 91.8% | 111% | 110% | – | 110% | 112% | 76.2% | 90.4%
CCCCC1C(=O)N(c2ccccc2)N(c2ccccc2)C1=O | 109% | 95.8% | 99.9% | 99.3% | 114% | – | 98.5% | 106% | 106% | 102%
CC1=C(/C=C/C(C)=C/C=C/C(C)=C/CO)C(C)(C)CCC1 | 102% | 104% | 105% | 104% | 117% | – | 103% | 110% | 102% | 105%
Cc1cc2nc(CO)[nH]c2cc1C | 105% | 108% | 113% | 99.4% | 114% | – | 107% | 103% | 90.9% | 96.9%
CC1=CC(=O)c2ccccc2C1=O | 101% | 101% | 99.2% | 105% | 115% | – | 106% | 108% | 94.1% | 114%
CC(=O)Nc1cccc(NC(C)=O)n1 | 128% | 103% | 104% | 101% | 104% | – | 101% | 123% | 108% | 100%
COc1cc(C2NC(=O)C(C#N)=C(Nc3cccc(C)c3)S2)ccc1O (stereo unspecified) | 103% | 104% | 106% | 98.1% | 99.5% | – | 105% | 119% | 32.5% | 47.5%
Oc1ccc2c(c1)OCC1(O)Cc3cc(O)c(O)cc3C21 (stereo unspecified) | 86.9% | 98.2% | 103% | 82.2% | 112% | – | 95.2% | 165% | 93.7% | -34.1% (active)
c1ccc(CN2COc3c(ccc4c3OCN(Cc3ccccc3)C4)C2)cc1 | 29.9% | -9.91% (active) | 32.9% | 26.2% | 9.51% (active) | – | -26% (active) | 12.7% | 6.93% (active) | 30.7%
c1ccc2c(N3CCCCC3)ncnc2c1 | 86.4% | 87.2% | 117% | 100% | 97.8% | – | 98.7% | 88.5% | 86.9% | 47.6%
O=S(=O)(O)C(Nc1ccccc1)c1ccccc1 (stereo unspecified) | 103% | 91.5% | 97.6% | 100% | 102% | – | 100% | 103% | 103% | 102%
O=[N+]([O-])c1ccc(-c2ncc(-c3ccc(Br)cc3)o2)cc1 | 93.7% | 107% | 110% | 114% | 73.4% | – | 97.3% | 134% | 30.5% | -2.2% (active)
C=C[Si](OC(C)=O)(OC(C)=O)OC(C)=O | 106% | 111% | 87.6% | 89.5% | 103% | – | 98.5% | 107% | 104% | 88.7%
CCCCC(=O)c1ccc(OC)cc1 | 99.7% | 99.7% | 111% | 112% | 104% | – | 96.2% | 118% | 97.4% | 91.2%
CCC/C=C(/C(C)=O)C(=O)OCC | 107% | 95.7% | 110% | 108% | 114% | – | 113% | 113% | 90.8% | 111%
COC(=O)c1ccccc1N(C)C | 97.7% | 99.3% | 104% | 89.7% | 110% | – | 102% | 101% | 92.7% | 99.1%
COc1cc2c3c(n(C)c(=O)c2cc1OC)-c1cc2c(cc1C3=O)OCO2 | 71.9% | 66.9% | 89.9% | 45.1% | 29.3% | – | 77.1% | 72.5% | 81.8% | 1.48% (active)
CC1SC(N)=NC1=O (stereo unspecified) | 94.8% | 107% | 114% | 79.5% | 115% | – | 95.3% | 138% | 102% | 97.5%
COC(=O)C(C)Oc1ccc(OC#N)cc1 (stereo unspecified) | 95% | 97.3% | 100% | 98.2% | 103% | – | 102% | 107% | 99.4% | 103%
Cc1ccc(Cl)cc1NC(=O)N(C)CCO | 110% | 115% | 116% | 109% | 108% | – | 109% | 144% | 59.5% | -7.39% (active)
CCNCCCCNCCCCNCCCCNCCCCNCC | 49.5% | 134% | 42.1% | 113% | 76.1% | – | 150% | 69.1% | 54.4% | 87.3%
CC1CCC2C(C)(C)C3CC12CC1OC13C (stereo unspecified) | 107% | 99.1% | 117% | 109% | 100% | – | 98% | 109% | 110% | 91.7%
O=C1c2ccccc2C(=O)c2c1ccc(C(=O)O)c2[N+](=O)[O-] | 101% | 107% | 105% | 97.2% | 109% | – | 106% | 108% | 103% | 97%
Cc1ccc(C(=O)N/N=C/c2ccc3c(c2)OCO3)cc1 | 91% | 101% | 98.8% | 97.5% | 96.6% | – | 99.8% | 113% | 97.7% | 80.9%
COc1cc(CN)ccc1O | 99.4% | 99.8% | 89.7% | 98.3% | 91.4% | – | 100% | – | 98.6% | 88%
